Data published in PubChem BioAssay (NCI).
The panel holds about 83,000 compounds, 20% with a hit somewhere; the sample as a whole holds those more often.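 48-hour exposure, single concentration, 96-well plates; percent growth endpoint where 0 means no net growth. Active: below 10.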

Columns and labels:
Assay in all cases: NCI-60 one-dose screen, 48 h (100 = growth as untreated, 0 = no growth, -100 = all killed)
Settings in all cases: 10 µM unless noted
NCI-H23 lung = tested on: NCI-H23 lung
NCI-H322M lung = tested on: NCI-H322M lung
HOP-62 NSCLC = tested on: HOP-62 NSCLC
NCI-H460 lung = tested on: NCI-H460 lung
HOP-92 NSCLC = tested on: HOP-92 NSCLC
NCI-H522 lung = tested on: NCI-H522 lung
A549/ATCC NSCLC = tested on: A549/ATCC NSCLC
786-0 renal = tested on: 786-0 renal
COLO 205 colon = tested on: COLO 205 colon

Measured: growth

COc1ccc(Br)c2c1C(=O)CC2
inactive: NCI-H23 lung 109% | NCI-H322M lung 159% | HOP-62 NSCLC 116% | NCI-H460 lung 110% | HOP-92 NSCLC 94.5% | NCI-H522 lung 43.1% | A549/ATCC NSCLC 122% | 786-0 renal 113% | COLO 205 colon 114%

Cc1ccc(NC(=S)N2CCOCC2)cc1C
inactive: NCI-H23 lung 107% | NCI-H322M lung 85.5% | HOP-62 NSCLC 99.7% | NCI-H460 lung 106% | HOP-92 NSCLC 95% | NCI-H522 lung 84.2% | A549/ATCC NSCLC 96.8% | 786-0 renal 97% | COLO 205 colon 118%

N#CC1(O)CCCCC1
inactive: NCI-H23 lung 114% | NCI-H322M lung 97.8% | HOP-62 NSCLC 95.2% | NCI-H460 lung 107% | HOP-92 NSCLC 96.5% | NCI-H522 lung 88.6% | A549/ATCC NSCLC 92.1% | 786-0 renal 105% | COLO 205 colon 109%

CC1(C)C2CCC1(C)C1(C2)OCCS1 (stereo unspecified)
inactive: NCI-H23 lung 95.6% | NCI-H322M lung 99.6% | HOP-62 NSCLC 101% | NCI-H460 lung 106% | HOP-92 NSCLC 102% | NCI-H522 lung 102% | A549/ATCC NSCLC 99% | 786-0 renal 97.4% | COLO 205 colon 118%
